Screening results: PubChem BioAssay, National Center for Advancing Translational Sciences (NCATS)
This is a sample that favours compounds with a hit; in the whole collection about 14% have one here.
HCV inh – blocks hepatitis C virus. AID 651820. Huh7.5.1 HCVcc-Cre infection, luciferase reporter, 44 h. Potency, µM (highest dose often 41.8 µM), for the others: at the top dose activity change, negative = inhibition, actives largely listed as inhibitors. 340,000 tested, 3.4% active; further: potency means the concentration at half of the fitted maximal effect
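Cells (1,000/well) were plated 4 h before compound, then infected with HCVcc-Cre virus (~0.5 moi). After 44 h further culture, infection was read as luciferase luminescence following a 15 min substrate incubation at room temperature.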
Pf growth 96h – inhibits malaria parasite growth, 96 h; P. falciparum luciferase reporter growth, 96 h; Potency, µM (highest dose often 28.7 µM), for inactives: top-dose activity change, negative = inhibition, hits mostly inhibitors; 320,000 tested, 6.9% active; AID 504834; further: potency means the concentration at half of the fitted maximal effect
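Plates of compound plus infected erythrocytes (2% hematocrit, 0.05% parasitemia final) incubate 96 hours, 37 C, 5% CO2. Detection reagent added; reduced luminescence from the parasites' luciferase reporter flags inhibition.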
Pf growth 48h – P. falciparum growth inhibition at 48 hours (one generation); P. falciparum luciferase growth in erythrocytes, 48 h; Potency, µM (doses to about 28.7 µM), for the others: top-dose activity change, negative = inhibition, hits mostly inhibitors; 310,000 tested, 5.9% active; further: potency means the concentration at half of the fitted maximal effect
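Luminescence readout; reporter = integrated firefly luciferase in P. falciparum. RBC culture at 2% hematocrit, 0.1% parasitemia final, 37 C/5% CO2; decreased signal taken as growth inhibition.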
Lassa entry inh – blocks Lassa virus binding to or entry into cells; Lassa virus pseudotype entry inhibition, cell reporter; Potency, µM (top dose mostly 37.9 µM), for inactives: top-dose activity change, negative = inhibition, most hits filed as inhibitors; 300,000 tested, 1.2% active; AID 540256; calls by dose curve; tested in HEK293 cells; further: potency means the concentration at half of the fitted maximal effect; nearly all actives have a fitted effect of over 50% in size
HCMV antiviral – blocks human cytomegalovirus replication; HFF cells, HCMV-luciferase reporter, 72 h; hits give low values; activity change, negative = inhibition, % at 57.5 µM; 410,000 tested, 4.5% active; in the data active means activity change below about -60%; inconclusive means no clear call, values can overlap the other calls; inactive means above about -39%
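Cell-based, HFFs, 1000 cells/well, 16 h 37C; cpds in DMSO + HCMV-luc, MOI 1 PFU/cell; 72 h 37C; OneGlo luminescence after 5 min RT; norm. to buffer vs Salinomycin 10uM.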
MARV entry inh – inhibitors of Marburg virus binding or cell entry. Marburg virus pseudotyped entry inhibition, cell reporter. Potency, µM (titrated, usually from 37.8 µM), without a hit: at the top dose activity change, negative = inhibition, most hits filed as inhibitors. 300,000 tested, 1.8% active; calls by dose curve; tested in HEK293 cells; further: potency means the concentration at half of the fitted maximal effect
An asterisk follows results filed as active; ? = inconclusive; / = no result given; + = active, no number; ! = not active in a repeat; [ ] = dose if it differs, or a comment. Unless noted, the call rests on the fitted dose curve; in most records, active means well fitted inhibition curve with a large enough effect; inconclusive means small, poorly fitted or top-dose-only effect, or another doubt; inactive means no such curve, though single readings can be large or run the other way. On the % scale 0 is the no-effect control and ±100 the full control effect.

SMILES	HCV inh	Pf growth 96h	Pf growth 48h	Lassa entry inh	HCMV antiviral	MARV entry inh
CCOC(=O)CSc1nc(Nc2ccc3c(c2)OCO3)c2ccccc2n1	?	8.3µM*	8.3µM*	-9%	-22	2%
CCCc1cc(=O)[nH]c(SCC(=O)NCCN2C(=O)CSC2=O)n1	21%	/	/	17%	-35	4%
Cc1ccccc1O	6%	/	/	/	14	/
CCN(CC)c1ccc(C(=O)N/N=C/c2ccccc2OC(F)F)cc1	11µM*	?	10µM*	/	-36	/
CCN(c1ccccc1)S(=O)(=O)c1ccc(C(=O)Nc2nnc(CSC)o2)cc1	?	?	?	/	-95*	/
CCCCn1c(N)c(N(CC(C)C)C(=O)Cc2ccc(S(=O)(=O)N3CCOCC3)s2)c(=O)[nH]c1=O	14%	/	/	-3%	-27	12%
Cc1ccc(-c2ocnc2C(=O)Nc2ccccc2NC(=O)c2ccccn2)cc1	?	18%	2.1µM*	-20%	?	?
CCCC(=O)N(Cc1cc2cc(OC)ccc2[nH]c1=O)c1ccc(OC)cc1	/	/	/	/	-17	/
O=C(O)c1ccc(/C=C(\c2nc3ccccc3[nH]2)c2nc3ccccc3s2)cc1	27%	8%	6%	19%	-31	?
CCc1ccc(C2c3[nH]c4ccccc4c3CCN2C(=O)CNC(N)=O)cc1 (stereo not drawn)	29%	-14%	?	-23%	11	-18%
COc1ccc(Cl)cc1S(=O)(=O)N1CCN(C(=O)c2cc(OC)c(OC)c(OC)c2)CC1	4%	12µM*	?	0%	-5	?
CCc1ccccc1NC(=O)c1ccc(F)c(S(=O)(=O)N2CCN(c3cccc(Cl)c3)CC2)c1	/	/	/	20%[46.1 µM]	-35	/
CCOC(=O)C1=C(COC(=O)c2ccc(OC)c(S(=O)(=O)N3CCOCC3)c2)NC(=O)NC1C (stereo not drawn)	-17%	/	/	/	-1	/
CCCn1c(NC(=O)C2COc3ccccc3O2)nc2ccccc21 (stereo not drawn)	-16%	?	9.3µM*	8%	-27	-25%
O=C(N/N=C/c1ccccc1)C1CCCN1C(=O)c1cc([N+](=O)[O-])cc([N+](=O)[O-])c1 (stereo not drawn)	-1%	?	-10%	/	17	/
CSc1ccc(C2NN=C(c3ccccc3)S2)cc1 (stereo not drawn)	-3%	/	/	6.3µM*	19	2.8µM*
COC(=O)c1sc(=S)n(-c2cc(F)ccc2F)c1N	4%	?	14%	-6%	-106*	-3%
Cc1nnc(SCC(=O)Nc2nccs2)o1	11%	13µM*	?	2%[46.1 µM]	-61*	31%[46.1 µM]
O=S(=O)(NCCc1csc2nc(-c3ccccc3)nn12)c1ccc(Oc2ccccc2)cc1	/	/	/	?	-67*	/
Cc1cccc(C)c1Nc1nn2c(=O)c3cc4c(cc3nc2s1)OCO4	/	/	/	22%[46.1 µM]	7	-18%[46.1 µM]
CN1CCN(C(=O)C[C@H]2CC[C@H]3[C@@H](COC[C@@H](O)CN3C(=O)C3CCCC3)O2)CC1	/	/	/	/	-21	/
CCCCOc1ccc(S(=O)(=O)Nc2ccc(-c3ccc(N4CCCCC4)nn3)cc2)cc1	/	/	/	7%[46.1 µM]	56	/
CN1[C@@H]2CC[C@H]1CC(O[C@@H](c1ccccc1)c1ccc(Cl)cc1)C2 (stereo partly drawn)	/	/	/	/	/	3.2µM*
CSCCC(NS(=O)(=O)c1ccc2c(c1)oc(=O)n2C)C(=O)Nc1ccc(Cl)cc1 (stereo not drawn)	/	/	/	-5%[46.1 µM]	-8	-13%[46.1 µM]
CCCN1C(=O)C(Cc2nc3ccccc3c(=O)n2-c2ccc(OC)cc2)c2cc(C)ccc21 (stereo not drawn)	/	/	/	-28%[46.1 µM]	-2	-15%[46.1 µM]
SMILES	HCV inh	Pf growth 96h	Pf growth 48h	Lassa entry inh	HCMV antiviral	MARV entry inh
CCN(CC)S(=O)(=O)c1cccc2cccnc12	0%	-26%	/	-11%	13	2%
Cc1noc2ncnc(Sc3c(Cl)cccc3Cl)c12	?	2.3µM*	/	-27%	16	?
Cn1cc([N+](=O)[O-])c(C(=O)Nc2sc3c(c2C#N)CCC3)n1	-1%	35%	22%	/	-101*	/
CC(C)C[C@@H](COCc1ccc(Cl)cc1)N1CCN(C(=O)c2ccc(C(F)(F)F)cc2)CCC1=O	/	/	/	/	-2	/
CC(C)(C)CN1CCN(CC#Cc2ccccc2)CC1CCO (stereo not drawn)	-6%	?	14%	/	86	/
CCCCNC(=O)c1cc(-c2ccccc2)sc1N	/	/	/	/	18	/
COc1ccc(-c2cc(C(=O)OCC(=O)N3CCOCC3)c3ccccc3n2)cc1	?	/	/	-9%[46.1 µM]	-12	?
CCOP(=O)(OCC)c1nc(-c2ccc(OC)cc2)oc1N1CCOCC1	-7%	-3%	-11%	-26%[46.1 µM]	-4	-5%[46.1 µM]
CC1CCCCC1NC(=O)NC(=O)CCl (stereo not drawn)	?	?	8.3µM*	?	6	?
O=C(CN(C(=O)CNC(=O)c1ccco1)c1ccccc1F)NC1CCCCC1	9%	-30%	7%	0%	-30	?
COc1ccc(NC(=O)C(=O)NNC(=O)c2cccs2)cc1	-6%	3.7µM*	23%	1%	31	?
Cc1ccc(-n2c(=S)[nH]c3c(oc4ccccc43)c2=O)cc1C	-1%	17%	41%	23%	-20	-7%
CCOCCCNc1nc(C(F)(F)F)nc2c1nnn2Cc1ccccc1Cl	11µM*	-20%	18%[0.00184 µM]	/	?	/
CCc1ccc(N2CC(C(=O)Nc3cccnc3)CC2=O)cc1 (stereo not drawn)	-10%	-18%	/	11%	13	-29%[46.1 µM]
CCN1C(=O)/C(=C2/C=Cc3cc(C)ccc3N2CC)N(C)C1=S	15%	8.3µM*	?	0%	10	5%
CCOc1ccc(-n2c(N)c(-c3nc4ccccc4n3C)c3nc4ccccc4nc32)cc1	24%	2.9µM*	3%	8%	5	?
COc1ccc(S(=O)(=O)N2CCC(C(=O)NCc3ccncc3)CC2)cc1Cl	-9%	1.9µM*	29%	-8%[46.1 µM]	8	5%[46.1 µM]
Cn1c(=O)c2c(ncn2Cc2cccc(Cl)c2)n(C)c1=O	11µM*	0.93µM*	?	-8%	-75*	?
O=C(c1cccc(S(=O)(=O)N2CCCCC2)c1)N1CCc2ccccc21	?	1.2µM*	11%	6%	-72*	?
O=c1[nH]c(NCc2ccccc2)nc2c1CCC2	22%	15µM*	-21%	-15%	20	-9%[46.1 µM]
